In the library only some 1.5% were active in any assay of this set; here they are far more common.
NSD2 inh: NSD2 histone methyltransferase inhibitors, primary screen, biochemical, AlphaScreen, single concentration, set 2; actives 0.54% (n = 310,000); Histone-lysine N-methyltransferase NSD2 (Homo sapiens), O96028; AID 743445, 2014; inhibition, % at 12.5 µM; NSD2 peptide methylation, 120 min; in the data active means inhibition above about 50%
MLL AF4-AF9 inh: inhibitors of AF4 peptide binding to AF9, primary screen, biochemical, AlphaScreen, biotin-AF4 peptide, FLAG-AF9, single point; Protein AF-9 (Homo sapiens), P42568; inhibition, % at 10 µM; actives 0.47% (n = 350,000);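 active means every replicate reaching a set inhibition limit, whatever the replicate mean, cut at about 25% in these data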
CASP6 VEID inh: human caspase-6 inhibitors, primary screen, biochemical, VEID-R110 fluorescence, single point, set 2. P55212. purified caspase-6, Z-VEID-R110 cleavage fluorescence. inhibition, % at 12.5 µM. actives 0.53% (n = 350,000). AID 686996, 2013;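 active means mean inhibition across replicates at least about 35%, with every replicate also reaching that limit, limit read from the data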
RAD52 inh: RAD52 DNA annealing inhibitors, primary screen, biochemical, FRET, single point, set 2 | recombinant RAD52 DNA annealing, FRET fluorescence | inhibition, % at 18.7 µM | actives 0.46% (n = 360,000);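 active means every replicate showing at least 50% inhibition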
Target sequence (P43351 whole entry, looked up): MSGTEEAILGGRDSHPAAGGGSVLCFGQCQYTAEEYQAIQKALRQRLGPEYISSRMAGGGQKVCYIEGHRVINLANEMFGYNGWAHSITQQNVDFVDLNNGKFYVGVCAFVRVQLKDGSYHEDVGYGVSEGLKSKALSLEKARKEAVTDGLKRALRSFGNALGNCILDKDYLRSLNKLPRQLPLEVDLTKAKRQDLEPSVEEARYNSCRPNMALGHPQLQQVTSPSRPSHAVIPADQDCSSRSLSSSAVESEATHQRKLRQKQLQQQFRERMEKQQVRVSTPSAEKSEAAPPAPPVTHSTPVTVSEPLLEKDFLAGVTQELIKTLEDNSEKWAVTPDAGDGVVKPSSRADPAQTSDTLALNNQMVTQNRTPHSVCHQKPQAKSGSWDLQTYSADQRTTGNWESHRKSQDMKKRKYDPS
miR122 inh: miR-122 Renilla sensor signal increase in Huh7, primary screen, miR-122 inhibitor project, cell-based, single point, plate reader. Huh7 miR-122 Renilla luciferase sensor, 48 h; neutral wells = 0, positive control = 100. AID 602342, 2012. activation (reporter increase), % at 12.5 µM. actives 0.3% (n = 340,000);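 active means mean replicate activation score at least 90 and every replicate individually at or above 90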;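 further: higher luciferase means less miR-122 activity so hits act as miR-122 inhibitors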
AlphaScreen art: AlphaScreen signal interference with preloaded methylated product, dose response, artefact control for NSD2 inhibitor project, biochemical, cherry-picked samples; shares compounds with NSD2 inh; AlphaScreen artifact counterscreen, preloaded methylated H4 peptide; AC35, µM (titrated, usually from 10 µM); actives 9.4% (n = 1,500); call rule not given here
Numbers stand for hits; . = inactive; / = not tested or not shown.

SMILES | NSD2 inh | MLL AF4-AF9 inh | CASP6 VEID inh | RAD52 inh | miR122 inh | AlphaScreen art
O=C(NCc1ccccc1)[C@@H]1[C@@H](CO)[C@@H]2Cn3c(cccc3=O)[C@@H]2N1Cc1ccccc1F | / | . | . | . | / | /
C[C@@H]1CN([C@@H](C)CO)C(=O)c2cc(NC(=O)Nc3ccc(C(F)(F)F)cc3)ccc2O[C@@H](C)CCCCO[C@H]1CN(C)S(=O)(=O)c1cccs1 | / | . | . | . | . | /
CCNC(=O)Nc1ccc2c(c1)C(=O)N(C)[C@@H]1CC[C@H](CC(=O)N[C@@H](C)c3ccccc3)O[C@H]1CO2 | / | . | . | . | / | /
COCCNCCOc1ccccc1-c1ccccc1 | . | / | . | . | . | /
CCN(Cc1ccccc1)Cc1c(C)[nH]c2c(C)c(C)ccc2c1=O | 56 | / | / | / | . | .
Cc1cc(C)c(NC(=S)N(C)C)cc1C | 56 | . | . | . | / | .
CN(C)S(=O)(=O)c1ccc(Cl)c(C(=O)OCC(=O)c2ccco2)c1 | 55.4 | . | . | . | . | .
Nc1cc(S(=O)(=O)O)cc2ccc(S(=O)(=O)O)cc12 | 102 | . | 57 | . | . | .
Cc1ccc(-c2nc(NCc3ccco3)c3ccccc3n2)cc1 | . | . | . | . | . | /
CO[C@H]1CN(C)C(=O)c2ccc(NC(=O)NC(C)C)cc2OC[C@H](C)N(C)C[C@@H]1C | / | . | . | . | / | /
CSc1ncccc1C(=O)Nc1nc2c(C)cccc2s1 | 104 | . | . | . | / | .
CCCn1c(C)nc2c(c1=O)c1nc3ccccc3nc1n2-c1ccccc1 | 54 | . | . | . | . | .
COc1ccc2c3c(cccc13)N(C)N=C2C | 71.9 | / | / | / | . | .
COc1ccc2noc3c2c1C(=O)c1ccccc1-3 | 108 | . | 46 | . | . | .
CSc1ccc(-c2nc(CSCC(=O)N3CCOCC3)c(C)o2)cc1 | . | / | . | . | . | /
CC(=O)N1C2CCCCC2S[C@H]2CCCCC21 (some centres not stated) | 56.7 | / | / | / | / | .
CN(C)C(=O)[C@H]1[C@H](CO)[C@H]2Cn3c(cccc3=O)[C@@H]1N2CC1CCCCC1 | / | . | . | . | . | /
CC1(C)C=C2C(=NN(c3ccccc3)C(N)=C2C#N)CO1 | 100.4 | . | 83.5 | . | / | .
COc1cccc(-c2ccc3c(c2)[C@H]2[C@H](CCN2S(=O)(=O)c2ccccc2C)[C@H](CO)N3)c1 | / | . | . | . | . | /
COc1cc(/C=C/C(=O)OCC(=O)NNC(=O)c2cc(Cl)ccc2OC)ccc1O | 63 | . | . | . | . | .
Cc1ccc(S(=O)(=O)N(C)C[C@H]2OCCCC[C@H](C)Oc3ccc(NC(=O)Nc4ccc5c(c4)OCO5)cc3C(=O)N([C@@H](C)CO)C[C@H]2C)cc1 | / | . | . | . | . | /
Cc1ccccc1-c1ocnc1C(=O)Nc1ccccc1NC(=O)c1ccccn1 | 74 | . | . | . | . | .
Cc1[nH]n(-c2ccccc2)c(=O)c1Sc1ccc(Cl)cc1 | . | / | / | / | . | /
O=C(CSc1nccn1-c1ccc(F)cc1)NCc1ccc(F)cc1 | 50.1 | . | . | . | . | .
CCC(C)NCCCCOc1ccc(Cl)cc1C (configuration not stated) | 60 | / | / | / | . | .
Oc1ccccc1C=NCC(O)c1ccccc1 (configuration not stated) | . | . | . | . | . | /
CCN(Cc1ccccc1)c1ccccc1 | / | / | . | . | . | /
O=C(O)C(c1ccccc1)N1C(=O)/C(=C\c2ccc(O)c(O)c2)SC1=S (configuration not stated) | 105 | . | . | . | / | 7.6µM
COc1ccc(OC)c2c1C(=O)c1ccccc1C2=O | . | / | / | / | / | /
COc1ccc(NC(=O)CC2C(=O)NCCN2C(=O)c2ccc(N(C)C)cc2)cc1 (configuration not stated) | 64 | . | . | . | . | .
